{"source": "PubChem BioAssay AID1942", "about": "(Johns Hopkins Ion Channel Center, 2009)", "note": "In all, about 2,400 compounds went through this assay and about 580 (24%) were called active.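 The calls were made as follows: active = activity change at or above the mean plus 3 SD of buffer wells without dofetilide, per plate; inactive = the rest.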 Not all results are given here.", "data": [{"biological_target": "Potassium voltage-gated channel subfamily KQT member 2 (Rattus norvegicus) (UniProt O88943)", "sequence (O88943 whole entry, looked up)": "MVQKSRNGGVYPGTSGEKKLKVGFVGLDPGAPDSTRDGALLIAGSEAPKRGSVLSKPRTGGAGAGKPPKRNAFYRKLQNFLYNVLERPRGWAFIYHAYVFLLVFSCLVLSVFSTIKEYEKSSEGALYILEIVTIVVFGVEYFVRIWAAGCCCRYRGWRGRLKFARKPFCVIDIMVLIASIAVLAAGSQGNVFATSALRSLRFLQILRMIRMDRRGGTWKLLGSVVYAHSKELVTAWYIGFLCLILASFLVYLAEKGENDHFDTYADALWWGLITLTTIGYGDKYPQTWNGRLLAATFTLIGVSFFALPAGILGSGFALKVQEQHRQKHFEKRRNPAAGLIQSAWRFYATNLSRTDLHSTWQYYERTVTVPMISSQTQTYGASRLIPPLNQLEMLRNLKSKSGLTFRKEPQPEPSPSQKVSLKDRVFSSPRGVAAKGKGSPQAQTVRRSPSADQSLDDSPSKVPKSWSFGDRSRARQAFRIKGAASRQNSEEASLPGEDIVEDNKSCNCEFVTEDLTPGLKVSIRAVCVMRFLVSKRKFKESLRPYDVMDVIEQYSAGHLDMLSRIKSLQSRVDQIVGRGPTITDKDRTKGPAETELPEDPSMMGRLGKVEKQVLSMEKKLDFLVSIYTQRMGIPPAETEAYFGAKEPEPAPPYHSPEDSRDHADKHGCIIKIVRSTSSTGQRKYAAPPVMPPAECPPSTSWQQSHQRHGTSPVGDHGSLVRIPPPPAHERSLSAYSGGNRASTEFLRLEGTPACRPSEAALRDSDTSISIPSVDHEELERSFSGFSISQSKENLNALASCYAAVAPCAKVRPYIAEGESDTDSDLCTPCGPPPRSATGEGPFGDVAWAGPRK", "assay": "KCNQ2 potentiation in CHO cells – cell-based, FluxOR thallium flux, counter-screen for hERG block protector project, confirmation (AID 1942);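 also: normalized value minus buffer-control mean plus three SD of buffer wells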", "settings": "FluxOR thallium flux fluorescence, at 10 µM, active compounds read high", "values": [{"smiles": "CCn1nnnc1SCC(=O)N1c2ccccc2Sc2ccccc21", "activity change, less the hit threshold": "-16.2% (inactive)"}, {"smiles": "COc1ccc(N(C(=O)c2ccco2)S(=O)(=O)c2cccs2)cc1", "activity change, less the hit threshold": "-19.4% (inactive)"}, {"smiles": "C/C(=C/CCC(C)C1CCC2(C)C3CCC4C(C)(C)C(=O)CCC4(C)C3=CCC12C)C(=O)O", "note": "(configuration not stated)", "activity change, less the hit threshold": "-17.4% (inactive)"}, {"smiles": "CCCN(CCC)C(=S)NC(=O)c1ccc(Cl)cc1Cl", "activity change, less the hit threshold": "55% (active)"}, {"smiles": "CC(C)COn1c(=S)[nH]c2ccccc2c1=O", "activity change, less the hit threshold": "11.1% (active)"}, {"smiles": "Cc1cc(C)c(NC(=O)C2CC3CCC2C3)c(C)c1", "note": "(configuration not stated)", "activity change, less the hit threshold": "75.9% (active)"}, {"smiles": "CCn1c(O)c(N=NC2=NC(=O)CS2)c2ccccc21", "activity change, less the hit threshold": "-5.8% (inactive)"}, {"smiles": "Cc1cc(-c2ccccc2)[nH]c(=O)c1S(=O)(=O)c1ccccc1", "activity change, less the hit threshold": "-13% (inactive)"}, {"smiles": "S=c1nc(Cc2ccccc2)[nH]c2ccccc12", "activity change, less the hit threshold": "76.9% (active)"}, {"smiles": "CCSc1nnc(NC(=O)CC(C)C)s1", "activity change, less the hit threshold": "-11.1% (inactive)"}, {"smiles": "Cc1ccc(OCCC(=O)OC(C)C(=O)Nc2ccc(Cl)cn2)cc1", "note": "(configuration not stated)", "activity change, less the hit threshold": "-8.9% (inactive)"}, {"smiles": "C=CCn1c(=S)[nH]c2scc(-c3ccc(C)o3)c2c1=O", "activity change, less the hit threshold": "80.3% (active)"}, {"smiles": "CC(C)(C)c1ccc(/C=N/NC(=S)Nc2cccnc2)cc1", "activity change, less the hit threshold": "-14% (inactive)"}, {"smiles": "CCOC(=O)c1c(C=O)c(C)n(Cc2ccccc2)c1C", "activity change, less the hit threshold": "-14.5% (inactive)"}, {"smiles": "CC(NC(=O)NC1CCCCC1)c1ccccc1", "note": "(configuration not stated)", "activity change, less the hit threshold": "26.3% (active)"}, {"smiles": "Nc1nc2c(s1)CCCCCCCCCC2", "activity change, less the hit threshold": "-3% (inactive)"}, {"smiles": "Cc1cccc(N2CCN(C(=O)Cc3c(C(=O)O)[nH]c4ccc(Cl)cc34)CC2)c1C", "activity change, less the hit threshold": "16.8% (active)"}, {"smiles": "O=C1C=C(c2ccccc2)OC(=O)C1C(=O)c1ccccc1", "note": "(configuration not stated)", "activity change, less the hit threshold": "-12.8% (inactive)"}, {"smiles": "S=c1nc(COc2ccccc2)[nH]c2ccccc12", "activity change, less the hit threshold": "131% (active)"}, {"smiles": "O=C(CCC(=O)Nc1ccccc1)NNC(=O)c1ccco1", "activity change, less the hit threshold": "-23.9% (inactive)"}, {"smiles": "CCc1cccc(C)c1NC(=O)Cc1ccsc1", "activity change, less the hit threshold": "-12.4% (inactive)"}, {"smiles": "CCCN1C(=O)/C(=C/c2ccc(C)s2)NC1=S", "activity change, less the hit threshold": "80.4% (active)"}, {"smiles": "C=CCNC(=O)COc1ccc(Oc2ccccc2)cc1", "activity change, less the hit threshold": "-6.4% (inactive)"}, {"smiles": "Cc1sc2ncnc(SCC(=O)NC(=O)c3cccn3C)c2c1C", "activity change, less the hit threshold": "-2.4% (inactive)"}, {"smiles": "Cc1ccc(N=Nc2ccc(O)c3ncccc23)cc1", "activity change, less the hit threshold": "-4.3% (inactive)"}, {"smiles": "Cc1ccc2[nH]c(C(=O)O)c(-c3ccccc3)c2c1", "activity change, less the hit threshold": "-8.1% (inactive)"}, {"smiles": "c1ccc(OCc2nn3c(Cn4cnc5ccccc54)nnc3s2)cc1", "activity change, less the hit threshold": "-20.8% (inactive)"}, {"smiles": "CC(C)CNC(=S)NC(=O)c1ccc(Cl)cc1", "activity change, less the hit threshold": "-3.9% (inactive)"}, {"smiles": "O=C(COc1ccc(Cl)cc1Cl)NC(=S)N1CCCc2ccccc21", "activity change, less the hit threshold": "-13.8% (inactive)"}, {"smiles": "CCn1c(SCC(N)=O)nc2sc3c(c2c1=O)CCCC3", "activity change, less the hit threshold": "31.2% (active)"}, {"smiles": "COc1nccnc1NS(=O)(=O)c1ccc(NC(=S)NC(=O)c2ccccc2F)cc1", "activity change, less the hit threshold": "-13.5% (inactive)"}, {"smiles": "O=C1NC(=S)SC1=C1CCCCCC1", "activity change, less the hit threshold": "58.8% (active)"}, {"smiles": "COc1cc(NS(=O)(=O)c2ccc(NC(=S)Nc3ccccc3)cc2)nc(OC)n1", "activity change, less the hit threshold": "-20.8% (inactive)"}, {"smiles": "Cc1cccc(/N=C/c2sc3ccccc3c2O)n1", "activity change, less the hit threshold": "-11.6% (inactive)"}, {"smiles": "CC1=C(C)CS(=O)N(c2ccc(S(N)(=O)=O)cc2)C1", "note": "(configuration not stated)", "activity change, less the hit threshold": "-5.8% (inactive)"}, {"smiles": "Cc1ccc(C(=O)NNC(=S)NC(=O)c2ccc(Cl)cc2)cc1", "activity change, less the hit threshold": "-28.7% (inactive)"}, {"smiles": "O=C(NC1CCCCC1)c1ccc(COCC(F)(F)F)o1", "activity change, less the hit threshold": "-5% (inactive)"}, {"smiles": "O=C(Nc1ccc(Cl)c(Cl)c1)Nc1nnc(CSc2ccccc2)s1", "activity change, less the hit threshold": "-5.4% (inactive)"}, {"smiles": "COc1ccc(-c2nc(-c3ccccn3)ncc2S(C)(=O)=O)cc1", "activity change, less the hit threshold": "-15.6% (inactive)"}, {"smiles": "C/C(=N\\NC(=S)Nc1c(C)cccc1C)c1cc2ccccc2o1", "activity change, less the hit threshold": "-16.4% (inactive)"}, {"smiles": "Cc1n[nH]c(C)c1CCNC(=O)C1CCC(=O)N(Cc2ccccc2F)C1", "note": "(configuration not stated)", "activity change, less the hit threshold": "-14% (inactive)"}, {"smiles": "O=C(Nc1nnc(C2=COCCO2)o1)c1ccc(Br)cc1", "activity change, less the hit threshold": "-2.3% (inactive)"}, {"smiles": "COC(=O)Nc1c(-c2ccccc2)nc2ccccn12", "activity change, less the hit threshold": "-17% (inactive)"}, {"smiles": "O=C(Nc1nc(-c2ccccc2)c(-c2ccccc2)o1)c1ccc(F)cc1", "activity change, less the hit threshold": "9% (active)"}, {"smiles": "Cc1cccc(N2C(=O)C(O)=C(C(=O)c3cccs3)C2c2cccc(Oc3ccccc3)c2)n1", "note": "(configuration not stated)", "activity change, less the hit threshold": "-18.2% (inactive)"}, {"smiles": "CC(=O)c1cccc(NC(=O)NCc2cccs2)c1", "activity change, less the hit threshold": "-14.9% (inactive)"}, {"smiles": "CCOc1ccc(CCNC(=O)Nc2ccccc2C)cc1OCC", "activity change, less the hit threshold": "-14.3% (inactive)"}, {"smiles": "Cc1nc(NCc2cccnc2)c2c3c(sc2n1)CC(C)CC3", "note": "(configuration not stated)", "activity change, less the hit threshold": "26.7% (active)"}, {"smiles": "CCN(CC)CCOC(=O)C(c1ccccc1)c1ccccc1", "activity change, less the hit threshold": "-11.4% (inactive)"}, {"smiles": "O=C(NC(=S)NCCc1ccc(Cl)cc1)c1ccco1", "activity change, less the hit threshold": "-7.7% (inactive)"}, {"smiles": "CCC(=O)Nc1cc(=O)[nH]c2ncnn12", "activity change, less the hit threshold": "-13.1% (inactive)"}, {"smiles": "O=C(/C=C/c1ccccc1)c1cc(Br)ccc(=O)c1O", "activity change, less the hit threshold": "15% (active)"}, {"smiles": "Cc1csc(NC(=O)c2cc3c(s2)CCCC3)n1", "activity change, less the hit threshold": "17.9% (active)"}, {"smiles": "CCOc1ccccc1C(=O)NC1CC2CCCC(C1)N2Cc1nnnn1Cc1ccco1", "note": "(configuration not stated)", "activity change, less the hit threshold": "-26.4% (inactive)"}, {"smiles": "O=c1c2ccc(Cl)cc2nc(-c2ccc([N+](=O)[O-])cc2)n1O", "activity change, less the hit threshold": "26.8% (active)"}, {"smiles": "CCN1CCCC(CO)(Cc2ccccc2)C1", "note": "(configuration not stated)", "activity change, less the hit threshold": "-9.6% (inactive)"}, {"smiles": "CC1=NN(c2ccccc2)C(=O)/C1=C/c1ccc(-c2ccc(C)c(C(=O)O)c2)o1", "activity change, less the hit threshold": "-18.9% (inactive)"}, {"smiles": "Cc1ccc(-c2noc(CCC(=O)NC3CCCC3)n2)cc1", "activity change, less the hit threshold": "-9.6% (inactive)"}, {"smiles": "Cc1ccc(NC2=CC(=O)OC(C)C2)cc1", "note": "(configuration not stated)", "activity change, less the hit threshold": "-17.3% (inactive)"}, {"smiles": "COC(=O)Cc1[nH]n(-c2nc3ccccc3s2)c(=O)c1C(C)=Nc1ccc(C)cc1", "activity change, less the hit threshold": "-15.8% (inactive)"}, {"smiles": "COC(=O)c1cc(S(=O)(=O)NCC2CCN(Cc3cc(C)ccc3C)CC2)c[nH]1", "activity change, less the hit threshold": "-11.5% (inactive)"}, {"smiles": "Cc1nn(-c2ccc(Cl)nn2)c(=O)c2ccccc12", "activity change, less the hit threshold": "-19.3% (inactive)"}]}]}
